According to PubChem BioAssay (NCATS):
Results filed as inconclusive are left out. The source made the active and inactive calls. Unless noted, calls come from the whole dose curve; as a rule, active = well fitted curve in the direction sought with a large enough effect; inconclusive = small, poorly fitted or top-dose-only effect, or another doubt; inactive = no such curve, though single readings can be large; an effect the other way counts as inactive or inconclusive.

Key:
[1] = P-glycoprotein substrates identified in KB-3-1 adenocarcinoma cell line, qHTS therapeutic library screen (AID 1346986); conditions: KB-3-1 parental cells viability, CellTiter-Glo, 72 h; at 44.5 µM (top of the series); note: nearly all actives have a fitted effect of over 60% in size
How it was run: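 Dose-response cytotoxicity, KB-3-1 vs P-gp-high KB-8-5-11, no colchicine in assay medium. Read: CellTiter-Glo at 72 h.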

[2] = P-glycoprotein substrates identified in KB-8-5-11 adenocarcinoma cell line, qHTS therapeutic library screen (AID 1346987); note: nearly all actives have a fitted effect of over 65% in size; note: potency is the fitted concentration of half-maximal effect
How it was run: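 In this qHTS, P-gp-rich KB-8-5-11 cells received library compounds across a concentration range. Viability was quantified by luminescence after 72 h at 37 degree C.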

[3] = NS1 protein of Zika virus - qHTS assay to identify small molecule inhibitors in human HEK 293 cells (AID 1347053); note: nearly all actives have a fitted effect of over 55% in size
How it was run: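 Read-out is a two-antibody TR-FRET for ZIKV NS1, normalized between uninfected cells and infected cells. Compound added 1 h before MR766 infection at MOI 0.5; human HEK 293 cells incubated 24 h, 37 C.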

[4] = qHTS of pediatric cancer cell lines to identify multiple opportunities for drug repurposing: Primary screen for TC32 cells (AID 1347089); note: nearly all actives have a fitted effect of over 60% in size; note: potency is the fitted concentration of half-maximal effect
How it was run: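 Luminescent CellTiter-Glo read-out of metabolically active TC32 cells after 48 h compound exposure. Primary: MIPE 11-point, 0.78 nM–46 µM; NPC 8-point, 0.59 nM–46 µM. Confirmatory: 11-point dilutions.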

[5] = qHTS of pediatric cancer cell lines to identify multiple opportunities for drug repurposing: Primary screen for DAOY cells (AID 1347090); note: nearly all actives have a fitted effect of over 55% in size; note: potency is the fitted concentration of half-maximal effect
How it was run: (§1)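 Cell viability, CellTiter-Glo luminescence; 500-1,000 cells/well, 8- or 11-point titration, 48 h compound exposure at 37 degrees C, 5% CO2. Controls: DMSO neutral, bortezomib 2.3 µM final as positive.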

[6] = qHTS of pediatric cancer cell lines to identify multiple opportunities for drug repurposing: Primary screen for SJ-GBM2 cells (AID 1347091); note: potency is the fitted concentration of half-maximal effect
How it was run: as §1

[7] = qHTS of pediatric cancer cell lines to identify multiple opportunities for drug repurposing: Primary screen for A673 cells (AID 1347092); note: nearly all actives have a fitted effect of over 45% in size
How it was run: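 A673 cells (500-1,000 cells/well in growth media) were pre-incubated 5 h at 37 degrees C, then exposed to compounds for 48 h. Viability was read as CellTiter-Glo luminescence; concentration-response curves came directly from the primary screen.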

[8] = qHTS of pediatric cancer cell lines to identify multiple opportunities for drug repurposing: Primary screen for SK-N-MC cells (AID 1347093); note: potency is the fitted concentration of half-maximal effect
How it was run: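 Metabolically active cells were quantified by ATP-dependent luminescence (CellTiter-Glo, 15 min at room temperature) following 48 h treatment. Cells had been plated at 500-1,000 per well and settled for 5 h beforehand.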

[9] = qHTS of pediatric cancer cell lines to identify multiple opportunities for drug repurposing: Primary screen for BT-37 cells (AID 1347094); note: potency is the fitted concentration of half-maximal effect
How it was run: (§2)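 Following a 5-hour attachment period, cells at 500-1,000/well received compounds and were cultured for 48 hours. CellTiter-Glo was added and luminescence read to estimate viable, metabolically active cells.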

[10] = qHTS of pediatric cancer cell lines to identify multiple opportunities for drug repurposing: Primary screen for NB-EBc1 cells (AID 1347095); note: potency is the fitted concentration of half-maximal effect
How it was run: as §2

[11] = qHTS of pediatric cancer cell lines to identify multiple opportunities for drug repurposing: Primary screen for U-2 OS cells (AID 1347096); note: nearly all actives have a fitted effect of over 50% in size; note: potency is the fitted concentration of half-maximal effect
How it was run: (§3)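 Cells (500-1,000/well) rested 5 h, then received compounds for 48 h; metabolically active cells were measured by CellTiter-Glo luminescence. Final concentrations spanned up to 46 µM (MIPE, 11-point) or 0.59 nM-46 µM (NPC, 8-point) in primary screens, 11-point in follow-ups.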

[12] = qHTS of pediatric cancer cell lines to identify multiple opportunities for drug repurposing: Primary screen for Saos-2 cells (AID 1347097); note: nearly all actives have a fitted effect of over 40% in size; note: potency is the fitted concentration of half-maximal effect
How it was run: as §2

[13] = qHTS of pediatric cancer cell lines to identify multiple opportunities for drug repurposing: Primary screen for SK-N-SH cells (AID 1347098); note: nearly all actives have a fitted effect of over 65% in size; note: potency is the fitted concentration of half-maximal effect
How it was run: as §3

[14] = Identifying Small Molecule Inhibitors of Pancreatic Cancer Stem Cells (Panc1, Adherent) (AID 1259362); conditions: viability; note: potency is the fitted concentration of half-maximal effect
How it was run: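 Adherent (2D) versus sphere (3D) formats; spheres generated 14 d in SCM beforehand. Compound transferred by pin tool after 4 h, 48 h incubation, CellTiter-Glo endpoint.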

[15] = Natriuretic polypeptide receptor (hNpr1) antagonism - Pilot counterscreen GloSensor control cell line (AID 1347045; calls by dose curve)
How it was run: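 HEK293 cGMP-sensor cells; 2% GloSensor reagent 2 h RT; LOPAC compounds in 1:5 titrations 30-50 min; 50 uM SNP 20 min; luminescence pre-read and post-read.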

[16] = molecular target: T1, Tyrosine-protein phosphatase non-receptor type substrate 1 (Homo sapiens) + Leukocyte surface antigen CD47 (Homo sapiens) (UniProt P78324+Q08722); experiment: CD47-SIRPalpha protein protein interaction - LANCE assay qHTS validation (AID 1347057; active = well fitted curve in the direction sought with a large enough effect in the signal ratio, with a control signal flat, not every such curve was filed as active; the % refers to the signal ratio)
T1 sequence (P78324 whole entry, looked up, the tested form may be a part): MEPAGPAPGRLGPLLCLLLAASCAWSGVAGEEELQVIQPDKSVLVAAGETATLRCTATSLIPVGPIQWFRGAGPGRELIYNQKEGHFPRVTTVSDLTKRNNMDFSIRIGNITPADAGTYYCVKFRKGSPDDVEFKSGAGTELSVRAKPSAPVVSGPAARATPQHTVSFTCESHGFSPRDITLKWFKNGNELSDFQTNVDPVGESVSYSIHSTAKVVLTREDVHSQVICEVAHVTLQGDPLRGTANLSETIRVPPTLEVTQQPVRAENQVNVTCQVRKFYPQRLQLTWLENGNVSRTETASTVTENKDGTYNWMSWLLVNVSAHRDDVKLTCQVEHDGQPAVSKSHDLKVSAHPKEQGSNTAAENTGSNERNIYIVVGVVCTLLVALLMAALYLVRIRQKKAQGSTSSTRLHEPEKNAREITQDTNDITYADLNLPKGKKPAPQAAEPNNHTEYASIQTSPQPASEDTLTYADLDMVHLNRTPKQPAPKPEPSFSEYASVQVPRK
T1 sequence (Q08722 whole entry, looked up, the tested form may be a part): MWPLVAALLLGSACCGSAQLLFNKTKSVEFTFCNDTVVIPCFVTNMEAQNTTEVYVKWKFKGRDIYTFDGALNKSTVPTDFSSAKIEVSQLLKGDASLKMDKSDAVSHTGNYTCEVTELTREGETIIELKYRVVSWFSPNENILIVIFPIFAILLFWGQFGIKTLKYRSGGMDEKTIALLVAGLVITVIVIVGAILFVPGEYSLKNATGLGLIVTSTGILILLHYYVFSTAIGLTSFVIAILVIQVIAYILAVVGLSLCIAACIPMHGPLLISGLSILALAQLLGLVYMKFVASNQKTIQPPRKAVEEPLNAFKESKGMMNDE
How it was run: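 Inhibition of soluble CD47/SIRPalpha ectodomain association by titrated compounds, measured as 665/615 nm time-resolved FRET ratio after sequential 30 min room-temperature incubations.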

[17] = molecular target: T1, Tyrosine-protein phosphatase non-receptor type substrate 1 (Homo sapiens) + Leukocyte surface antigen CD47 (Homo sapiens); experiment: CD47-SIRPalpha protein protein interaction - HTRF assay qHTS validation (AID 1347058; active = well fitted curve in the direction sought with a large enough effect in the signal ratio, not every such curve was filed as active; the % refers to the signal ratio)
How it was run: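 Soluble extracellular domains (6His-CD47, Avi-tag-biotinylated SIRPalpha) in PBS pH 7.4 with 0.05% IGEPAL CA-630. Compounds were preincubated 30 min at RT with CD47 and anti-His-Eu, then SIRPalpha and SAV-XL665 were added. TR-FRET 665/615 ratio.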

[18] = molecular target: Parathyroid hormone/parathyroid hormone-related peptide receptor (Homo sapiens) (UniProt Q03431); experiment: qHTS for PTHR1 Agonists: Optimization Screen against the NCGC LOPAC library (AID 1347079);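 note: GloSensor cAMP luminescence in HEK-293 GP2 cells expressing human PTHR1 with IBMX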
Sequence of Parathyroid hormone/parathyroid hormone-related peptide receptor (Homo sapiens) (Q03431 whole entry, looked up): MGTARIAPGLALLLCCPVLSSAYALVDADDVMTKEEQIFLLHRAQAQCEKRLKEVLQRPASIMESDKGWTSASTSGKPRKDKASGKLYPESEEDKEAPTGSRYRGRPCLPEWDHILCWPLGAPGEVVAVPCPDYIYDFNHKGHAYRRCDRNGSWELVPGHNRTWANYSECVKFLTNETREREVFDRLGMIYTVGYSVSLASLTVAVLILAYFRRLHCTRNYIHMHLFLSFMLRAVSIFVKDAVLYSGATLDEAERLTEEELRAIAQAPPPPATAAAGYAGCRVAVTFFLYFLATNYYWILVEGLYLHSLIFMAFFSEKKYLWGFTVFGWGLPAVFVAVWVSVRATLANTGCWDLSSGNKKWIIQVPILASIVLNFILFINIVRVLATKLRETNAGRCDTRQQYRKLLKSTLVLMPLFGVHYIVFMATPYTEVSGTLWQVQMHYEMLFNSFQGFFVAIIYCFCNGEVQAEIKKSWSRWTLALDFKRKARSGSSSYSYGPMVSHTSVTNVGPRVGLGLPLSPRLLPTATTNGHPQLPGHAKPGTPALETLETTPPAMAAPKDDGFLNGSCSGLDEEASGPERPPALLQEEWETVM
How it was run: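 Signal increase flags agonism. GP2 cells, derived from HEK-293, express human PTHR1 and a GloSensor cAMP construct.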

[19] = molecular target: Atrial natriuretic peptide receptor 2 (Homo sapiens) (UniProt P20594); experiment: Natriuretic polypeptide receptor (hNpr2) antagonism - Pilot subtype selectivity assay (AID 1347050; calls by dose curve)
Sequence of Atrial natriuretic peptide receptor 2 (Homo sapiens) (P20594 whole entry, looked up): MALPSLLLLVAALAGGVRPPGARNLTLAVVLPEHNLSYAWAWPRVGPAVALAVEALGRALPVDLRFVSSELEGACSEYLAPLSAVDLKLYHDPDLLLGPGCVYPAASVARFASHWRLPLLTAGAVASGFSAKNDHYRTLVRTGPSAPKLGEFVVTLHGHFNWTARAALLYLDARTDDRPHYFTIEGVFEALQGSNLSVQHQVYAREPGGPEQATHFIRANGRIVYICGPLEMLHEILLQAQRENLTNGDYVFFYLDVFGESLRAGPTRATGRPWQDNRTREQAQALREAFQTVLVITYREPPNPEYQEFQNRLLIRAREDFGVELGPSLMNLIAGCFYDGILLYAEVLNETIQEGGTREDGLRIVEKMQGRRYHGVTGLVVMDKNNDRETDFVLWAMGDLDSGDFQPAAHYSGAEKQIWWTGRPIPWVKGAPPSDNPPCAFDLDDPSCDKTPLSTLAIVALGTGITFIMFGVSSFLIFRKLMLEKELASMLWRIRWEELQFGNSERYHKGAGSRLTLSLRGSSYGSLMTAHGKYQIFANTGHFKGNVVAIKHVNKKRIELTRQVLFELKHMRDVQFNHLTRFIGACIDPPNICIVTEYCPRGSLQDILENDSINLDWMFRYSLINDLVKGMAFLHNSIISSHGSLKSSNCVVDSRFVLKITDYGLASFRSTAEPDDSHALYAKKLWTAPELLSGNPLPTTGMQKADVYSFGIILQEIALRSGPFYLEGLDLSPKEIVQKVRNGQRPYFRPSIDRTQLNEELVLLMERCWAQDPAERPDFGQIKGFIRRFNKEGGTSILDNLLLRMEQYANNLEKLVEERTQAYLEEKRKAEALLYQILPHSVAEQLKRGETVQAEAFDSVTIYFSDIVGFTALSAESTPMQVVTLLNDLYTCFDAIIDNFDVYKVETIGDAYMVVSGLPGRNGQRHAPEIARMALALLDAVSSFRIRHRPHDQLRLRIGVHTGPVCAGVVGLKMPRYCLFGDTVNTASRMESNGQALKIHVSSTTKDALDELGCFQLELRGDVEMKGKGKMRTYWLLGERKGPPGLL
How it was run: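 Antagonist mode: compounds (LOPAC1280, seven 1:5 dilutions) added 30 min before 1 nM hNppC stimulation of hNpr2-HEK293 cGMP-sensor cells; luminescence read before and 20 min after agonist at ambient temperature.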

Measured: Potency

O=NN(CCCl)C(=O)NC1CCCCC1
not listed: [14] | [15] | [16] | [17] | [18] | [19]
inactive: all other assays above

O=C(O)CCn1c2c(c3ccccc31)C[C@H](NS(=O)(=O)c1ccc(F)cc1)CC2
not listed: [14] | [15] | [16] | [17] | [18] | [19]
inactive: all other assays above

CCOCC(O)COc1ccc(NC(=O)CC[S+](C)C)cc1 (centres undefined)
not listed: [7] | [14] | [15] | [16] | [17] | [18] | [19]
inactive: all other assays above

COc1c(N2CCNC(C)C2)c(F)cc2c(=O)c(C(=O)O)cn(C3CC3)c12 (centres undefined)
not listed: [14] | [15] | [16] | [17] | [18] | [19]
inactive: all other assays above

COc1cc2nc(N3CCCN(C)CC3)nc(NC3CCN(Cc4ccccc4)CC3)c2cc1OC
inactive: [15] | [16] | [17] | [18]
active: [14] 2.35 µM | [2] 9.35 µM | [4] 20.8 µM | [5] 18.7 µM | [6] 14.8 µM | [8] 6.62 µM | [9] 13.7 µM | [10] 23.5 µM | [12] 7.43 µM | [13] 9.61 µM

O=C(N[C@H](CO)[C@H](O)c1ccc([N+](=O)[O-])cc1)C(Cl)Cl
not listed: [13] | [14] | [15] | [16] | [17] | [18] | [19]
inactive: all other assays above

CNS(=O)(=O)CCc1ccc2[nH]cc(C3CCN(C)CC3)c2c1
inactive: [1] | [2] | [3] | [16] | [17] | [4] | [5] | [11] | [12]

Cc1noc(NS(=O)(=O)c2ccc(N)cc2)c1C
not listed: [6] | [14] | [15] | [16] | [17] | [18] | [19]
inactive: all other assays above

O=S(=O)(c1cccc2cnccc12)N1CCCNCC1
inactive: [1] | [2] | [3] | [4] | [5] | [6] | [8] | [9] | [10] | [11]

NC(=O)c1ccc2[nH]ccc2c1
not listed: [1] | [12] | [14]
inactive: all other assays above

CC(C(=O)O)c1ccc2c(c1)CC(=O)c1ccccc1S2 (centres undefined)
inactive: [1] | [2] | [3] | [4] | [6] | [10] | [11] | [12]

NNC(=O)c1ccncc1
not listed: [1] | [14] | [15] | [16] | [17] | [18] | [19]
inactive: all other assays above

CCOC(=O)[C@H](CCc1ccccc1)N[C@H]1CS[C@H](c2cccs2)CN(CC(=O)O)C1=O
inactive: [2] | [3] | [4]

CC(=O)[C@H]1CC[C@H]2[C@@H]3CC=C4C[C@@H](O)CC[C@]4(C)[C@H]3CC[C@]12C
not listed: [1] | [13] | [14] | [15] | [16] | [17] | [18] | [19]
inactive: all other assays above

CCCCOc1ccc(CC(=O)NO)cc1
active: [5] 11.8 µM | [8] 7.43 µM | [9] 19.5 µM | [10] 18.7 µM | [11] 26.6 µM | [12] 23.5 µM | [13] 19.2 µM
inactive: [1] | [3] | [4]

Nc1nc(N)nc(-c2cc(Cl)ccc2Cl)n1
not listed: [1] | [14] | [15] | [16] | [17] | [18] | [19]
inactive: all other assays above

CNS(=O)(=O)Cc1ccc2[nH]cc(CCN(C)C)c2c1
not listed: [1] | [14] | [15] | [16] | [17] | [18] | [19]
inactive: all other assays above

COCCCOc1cc(C[C@@H](C[C@H](N)[C@@H](O)C[C@H](C(=O)NCC(C)(C)C(N)=O)C(C)C)C(C)C)ccc1OC
not listed: [1] | [14] | [15] | [16] | [17] | [18] | [19]
inactive: all other assays above
